In the library only some 4.1% were active in any assay of this set; here they are far more common.
hcDAF-12 act – activators of H. contortus DAF-12 nuclear receptor | 370,000 tested, 1.4% active | HEK293 hcDAF-12 lit1-tk-luc reporter, luminescence; 0% DMSO, 100% Δ7-dafachronic acid | activation, % at 6.8 µM;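 active means activation above the mean of all tested compounds plus 3 SD, cut at about 5.5% in these data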
ssDAF12 agonist – activates DAF-12 receptor from parasite S. stercoralis | activation, % at 6.8 µM | 370,000 tested, 1% active | HEK293 ssDAF-12/GRIP1 lit1-tk-luc reporter, luminescence; % of 3 µM dafachronic acid response;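 active means activation above the mean over all tested compounds plus 3 SD, cut at about 0.9% in these data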
DAX1 inh-1 – DAX1 (NR0B1) inhibition, primary screen; HEK293T StAR-luciferase reporter, SF-1/DAX-1 repression relief; inhibition, % at 6.8 µM; 370,000 tested, 1.1% active; AID 652010;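 active means inhibition above the mean over all tested compounds plus 3 SD, cut at about 3.6% in these data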;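 further: higher inhibition means more luminescence from relief of DAX-1 repression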
DAX1 inh-2 – inhibitors of human orphan nuclear receptor DAX1 (NR0B1). AID 504766. 340,000 tested, 0.99% active. inhibition, % at 6.75 µM. HEK293 Gal4-DAX1 luciferase reporter, luminescence. P51843;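 active means inhibition above the mean over all tested compounds plus 3 SD, cut at about 4.2% in these data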;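 further: inhibition shows as a rise in luminescence from relieved DAX1 repression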
Target sequence (P51843 207-470 limits assumed): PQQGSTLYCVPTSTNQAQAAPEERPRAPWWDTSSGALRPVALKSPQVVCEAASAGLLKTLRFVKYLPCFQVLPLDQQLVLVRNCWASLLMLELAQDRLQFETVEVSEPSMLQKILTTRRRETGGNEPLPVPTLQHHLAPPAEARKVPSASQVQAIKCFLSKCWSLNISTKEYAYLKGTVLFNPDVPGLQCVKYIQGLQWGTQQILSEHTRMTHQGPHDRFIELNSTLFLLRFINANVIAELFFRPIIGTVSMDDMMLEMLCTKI
hgDAF-12 ag – agonists of H. glycines DAF-12 nuclear receptor; activation, % at 6.8 µM; 370,000 tested, 1.8% active; HEK293 GAL4-hgDAF12 UAS-luciferase reporter, agonist luminescence; normalized to butyrate control;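 active means activation above a cutoff set at the mean of all screened compounds plus 3 SD, cut at about 10% in these data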
Of the large screens only hits and unclear results are named; the others gave an inactive call.

O=C(CCNC(=O)Cn1ccc2ccccc2c1=O)NCCCN1CCOCC1	DAX1 inh-2 5.1
Cc1ccc(N2C(=O)[C@@H]3[C@H](C2=O)[C@H]2C=CC=NN2[C@@H]3C(=O)Nc2ccccc2)cc1	ssDAF12 agonist 1.2
CCC(=O)N1CCc2cc(Br)c(S(=O)(=O)N3CCCC(C(=O)NC(C)(C)C)C3)cc21 (stereo not given)	none (no result: DAX1 inh-2)
COCc1cc(C)n(CC(=O)N/N=C/c2ccc(-c3ccc(Cl)c(C(=O)O)c3)o2)c(=O)c1C#N	ssDAF12 agonist 0.9
COC(=O)C1CN(CC(C)C)CCS(=O)(=O)N1Cc1ccc(Cl)cc1 (stereo not given)	none (no result: DAX1 inh-2)
Cc1cc(C)c2c(N)c(C(=O)c3ccccc3)sc2n1	none (no result: DAX1 inh-2)
CCn1c2ccccc2c2cc(NC(=O)COC(=O)c3cc(F)ccc3C)ccc21	none (no result: DAX1 inh-2)
Nc1ccccc1-c1nc2ccccc2[nH]1	DAX1 inh-1 4.0, hgDAF-12 ag 11
COc1ccc(C(C#N)=Cc2ccc(NC(C)=O)cc2)cc1	DAX1 inh-1 3.7
COC(=O)C1C(=O)c2c([nH]c(C(=O)OCCOC(C)C)c2C)CC1C (stereo not given)	none (no result: DAX1 inh-2)
CC(=O)Nc1sc2c(c1-c1nc3ccccc3s1)CCN(C(C)C)C2	none (no result: hcDAF-12 act, ssDAF12 agonist, DAX1 inh-1, hgDAF-12 ag)
Cc1cccc(C(=O)OCC(=O)NCC2COc3ccccc3O2)c1 (stereo not given)	DAX1 inh-1 4.3
CCc1ccc(/C=N/Nc2nn[nH]n2)cc1	none
CCn1c(SCC(=O)N2CC(C)OC(C)C2)nc2c([nH]c3ccccc32)c1=O (stereo not given)	hcDAF-12 act 6.5
CC(C)N1CCCCC(NC(=O)c2c(F)cccc2F)C1=O (stereo not given)	none (no result: DAX1 inh-2)
COc1cc(/C=C/C(=O)OCC(=O)NC(=O)NC(C)(C)C)ccc1O	DAX1 inh-2 4.5
C=CCN=C1S/C(=C\c2ccc(N(C)C)cc2)C(=O)N1CC=C	DAX1 inh-2 4.7
Cc1cccc(NC(=O)Nc2cc(C)cc(C)n2)c1	hgDAF-12 ag 13
Cc1sc(CO)c(Sc2ccccc2)c1C(=O)O	hcDAF-12 act 6.0 (no result: DAX1 inh-2)
CC(CCN1CCC(C(O)(c2ccccc2)c2ccccc2)CC1)Oc1cccc(Br)c1 (stereo not given)	none (no result: DAX1 inh-2)
Nc1c(Cl)ncnc1N/N=C/c1ccccn1	none (no result: DAX1 inh-2)
O=c1cc(-c2ccc3c(c2)OCCO3)oc2ccc(Cl)cc12	hgDAF-12 ag 12.2
CCC(=O)Nc1ccc2oc(-c3ccccc3Br)nc2c1	hgDAF-12 ag 11.0
Cc1cccc(C2=NN(c3ccccc3)[C@@H](C(=O)N3CCOC3=O)[C@@H]2c2ccccc2)c1	DAX1 inh-1 3.7
c1ccc(SCc2cc(-c3ccccc3)no2)cc1	none
CCN(Cc1cc(=O)[nH]c2ccccc12)C(=O)C(C)C	ssDAF12 agonist 0.9
Cc1ccc(S(C)(=O)=NC(=O)NC(=O)c2c(Cl)cccc2Cl)cc1 (stereo not given)	DAX1 inh-2 4.9
CC(=O)Nc1ccc(N=Nc2ccc(O)cc2)cc1	hgDAF-12 ag 12
CC(C)c1cc(C(C)C)c(S(=O)(=O)N2CCCC(C(=O)NCc3cccs3)C2)c(C(C)C)c1 (stereo not given)	none (no result: DAX1 inh-2)
O=C1c2ccccc2CCC12N=NCC2c1ccc(Br)cc1 (stereo not given)	none
O=C(Nc1nc2ccccc2[nH]1)c1ccccc1O	ssDAF12 agonist 1.2, hgDAF-12 ag 11
Cc1[nH]c2ccccc2c1-c1csc(N)n1	none
COc1ccc(-c2noc(-c3ccccc3Cl)n2)cc1OC	DAX1 inh-2 5.1
O=C1C(c2ccncc2)=C(O)c2ccccc21	hcDAF-12 act 6.4, DAX1 inh-1 4.3, hgDAF-12 ag 11
CNC(=S)Nc1cccc(C(=O)O)c1	ssDAF12 agonist 1.4
Cc1ccc(Cc2c(C(C)(C)C)nc3cc(C)c(Br)c(C)n23)cc1	ssDAF12 agonist 1.2 (no result: DAX1 inh-2)
O=C(Nc1ccc2c(c1)OCCO2)C(=O)c1c[nH]c2ccccc12	none
O=C(CCNC(=O)N1CC(=O)Nc2ccccc21)NCc1cccc(Cl)c1	DAX1 inh-1 4.4
Nn1c(SCc2cccc(F)c2)nnc1-c1cccnc1	ssDAF12 agonist 1.1, DAX1 inh-2 5.7
COCc1cc(N2CCN(C(=O)OC(C)(C)C)C[C@@H]2C)ccc1N1CC[C@@H](O)C1	none (no result: DAX1 inh-2)
C/C(=N\Nc1nc2ccccc2s1)c1ccc2c(c1)OCO2	none
Cc1cccc(C(=O)NCC(=O)OCC(=O)NC2CCCCCCC2)c1	none
N=c1cc(C2(O)CCCCC2)n2c(nc3ccccc32)s1	DAX1 inh-1 3.6, hgDAF-12 ag 11
Cc1csc(NC(=O)c2ccccc2O)n1	none
O=C(CSc1nnc(SCC(=O)c2ccco2)s1)c1ccco1	none
COc1ccc(Cc2c(C(C)(C)C)nc3cc(C)c(Br)c(C)n23)c(C)c1	ssDAF12 agonist 1.8 (no result: DAX1 inh-2)
COC(=O)c1ccc2c(c1)C(=O)/C(=C/c1ccc(O)cc1)O2	none
Cc1ccc(C(=O)N2CCN(C)CC2)cc1[N+](=O)[O-]	DAX1 inh-2 4.6
CCOC(=O)c1c(N/N=C/c2cccnc2)n[nH]c1C	DAX1 inh-2 5.3
O=C(Nc1ccc(NC(=O)c2cc3ccccc3o2)cc1)c1ccco1	none
COc1ccccc1NC(=O)O[C@@H]1CC[C@@]23CCCN2C(=O)CCC[C@H]3C1	none (no result: DAX1 inh-1, DAX1 inh-2)
Cc1ccccc1N1CCN(S(=O)(=O)c2ccc3c(c2)n(C)c(=O)c(=O)n3C)CC1	none (no result: DAX1 inh-2)
Cc1ccccc1-c1nc2cc(NC(=O)C3CC3)ccc2o1	hgDAF-12 ag 11.4
Cc1c[nH]c2cccc(-c3ccc(Cl)cc3Cl)c12	none (no result: DAX1 inh-2)
c1ccc(-c2cc(-c3nnc4sc(Cc5cccs5)nn34)[nH]n2)cc1	none (no result: DAX1 inh-2)
Cc1nc(/C=C/c2ccccc2)[nH]c(=O)c1-c1ccccc1	hgDAF-12 ag 12
CN(CC(=O)N1CCN(c2ccccn2)CC1)S(=O)(=O)c1ccccc1	none
Cc1[nH]c2ccccc2c1/C=N/NC(=O)c1ccccc1	DAX1 inh-2 4.5
CN1CCc2c(sc(/N=C/c3c[nH]c4ccccc34)c2C(N)=O)C1	hcDAF-12 act 5.9 (no result: DAX1 inh-2)
Nn1c(SCc2ccc([N+](=O)[O-])cc2)nnc1-c1cc(-c2ccccc2)n[nH]1	none (no result: DAX1 inh-2)
COc1cc(O)c(C(CCN2CCCCC2)c2ccc3c(c2)OCO3)c(OC)c1 (stereo not given)	DAX1 inh-2 4.3
Clc1ccc(-n2nnnc2-c2cnc3ccc(Cl)cc3c2-c2ccccc2)cc1	DAX1 inh-2 6.2
COc1ccc(-c2cc(=Nc3ccc(C(=O)O)cc3)c3cc(C)ccc3o2)cc1	hcDAF-12 act 5.7, DAX1 inh-1 4.1, hgDAF-12 ag 13
Cc1ccc(-c2cnco2)cc1	DAX1 inh-2 6.3
Cc1cccc(C)c1NC(=O)C1CCN(c2ncccn2)CC1	none (no result: DAX1 inh-2)

High-throughput results deposited in PubChem BioAssay by The Scripps Research Institute Molecular Screening Center.
